Where a name gives a salt, the structure may show the parent alone. ± gives the standard deviation of the averaged measurements.
How the values were obtained:
Experiment in all cases: growth (OD600 after 10 h); higher = more growth (less inhibition)
[1] = tested on: E. coli TESEC Alr+ wild-type control; conditions: compound 0.1 mM; raw OD600 reference: median of DMSO wells 0.241, cell-free background 0.041
Method: (§1)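 TESEC Mtb Alr E. coli, or the Alr+ wild-type control, in 384-well plates with Prestwick library compounds at 0.1 mM and 1% DMSO, across arabinose induction levels of 1E3 to 1E7 nM. Growth is read as OD600 after 10 h at 37 °C in triplicate biological replicates.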

E. coli TESEC Mtb Alr [2] = conditions: compound 0.1 mM
Method: as §1

E. coli TESEC Mtb Asd = conditions: compound 0.1 mM
Method: (§2)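 TESEC E. coli strains in which the native enzyme is deleted and replaced by arabinose-inducible Mtb Asd, DapB, CysH or TrpD, each grown in its selective medium. Strains were screened against the Prestwick library at 0.1 mM and 1% DMSO in 384-well format at low and high arabinose induction. Growth is read as OD600 after 10 h in triplicate.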

E. coli TESEC Mtb DapB = conditions: compound 0.1 mM
Method: as §2

[3] = tested on: E. coli TESEC Alr+ wild-type control; conditions: compound 0.1 mM; raw OD600 reference: median of DMSO wells 0.49, cell-free background 0.052
Method: (§3)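 TESEC Mtb Alr E. coli (ΔaraC ΔtolC ΔentC Δalr ΔdadX, arabinose-inducible Mtb Alr) or the Alr+ wild-type control strain, grown in defined M9-fructose medium without D-alanine in 96-well plates with Prestwick library compounds at 0.1 mM and 1% DMSO. Low Alr induction is 0.1 µM arabinose and high induction is 10 mM arabinose.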

E. coli TESEC Mtb Alr [4] = conditions: compound 0.1 mM; remark: listed apart in the source
Method: as §3

[5] = arabinose 1000 nM, raw OD600 reference: median of DMSO wells 0.294, cell-free background 0.041
[6] = arabinose 10000 nM, raw OD600 reference: median of DMSO wells 0.264, cell-free background 0.041
[7] = arabinose 100000 nM, raw OD600 reference: median of DMSO wells 0.201, cell-free background 0.041
[8] = arabinose 1000000 nM, raw OD600 reference: median of DMSO wells 0.193, cell-free background 0.041
[9] = arabinose 10000000 nM, raw OD600 reference: median of DMSO wells 0.146, cell-free background 0.041
[10] = arabinose induction (level): High, raw OD600 reference: median of DMSO wells 0.331, cell-free background 0.041
[11] = arabinose induction (level): Low, raw OD600 reference: median of DMSO wells 0.417, cell-free background 0.041
[12] = arabinose induction (level): High, raw OD600 reference: median of DMSO wells […], cell-free background 0.041
[13] = arabinose induction (level): Low, raw OD600 reference: median of DMSO wells 0.227, cell-free background 0.041
[14] = arabinose 100 nM, raw OD600 reference: median of DMSO wells 0.413, cell-free background 0.052
[15] = arabinose 10000000 nM, raw OD600 reference: median of DMSO wells […], cell-free background 0.052

Compound | growth [1] | growth (E. coli TESEC Mtb Alr [2]; [5]) | growth (E. coli TESEC Mtb Alr [2]; [6]) | growth (E. coli TESEC Mtb Alr [2]; [7]) | growth (E. coli TESEC Mtb Alr [2]; [8]) | growth (E. coli TESEC Mtb Alr [2]; [9]) | growth (E. coli TESEC Mtb Asd; [10]) | growth (E. coli TESEC Mtb Asd; [11]) | growth (E. coli TESEC Mtb DapB; [12]) | growth (E. coli TESEC Mtb DapB; [13]) | growth [3] | growth (E. coli TESEC Mtb Alr [4]; [14]) | growth (E. coli TESEC Mtb Alr [4]; [15])
Nc1nc(N)nc(-c2cc(Cl)ccc2Cl)n1 [Irsogladine maleate] | 0.238 ± 0.0051 | 0.298 ± 0.013 | 0.2393 ± 0.0018 | 0.207 ± 0.011 | 0.173 ± 0.0041 | 0.143 ± 0.0066 | 0.297 ± 0.072 | 0.406 ± 0.025 | 0.197 ± 0.019 | 0.211 ± 0.017 | 0.589 ± 0.1 | 0.402 ± 0.0076 | 0.357 ± 0.0079
CCN(CC)CCOC(=O)C(c1ccccc1)C1CCCCC1 (configuration not stated) [Drofenine hydrochloride] | 0.149 ± 0.0031 | 0.203 ± 0.017 | 0.218 ± 0.0035 | 0.16 ± 0.0022 | 0.0678 ± 0.00092 | 0.1432 ± 0.00046 | 0.119 ± 0.0039 | 0.271 ± 0.017 | 0.156 ± 0.0038 | 0.179 ± 0.014 | 0.428 ± 0.026 | 0.407 ± 0.019 | 0.168 ± 0.058
CCCCCN(CCCCC)C(=O)C(CCC(=O)O)NC(=O)c1ccc(Cl)c(Cl)c1 (configuration not stated) [Lorglumide sodium salt] | 0.152 ± 0.0035 | 0.158 ± 0.01 | 0.114 ± 0.0014 | 0.158 ± 0.0084 | 0.0691 ± 0.00087 | 0.125 ± 0.0012 | 0.194 ± 0.019 | 0.162 ± 0.0069 | 0.153 ± 0.015 | 0.243 ± 0.015 | 0.104 ± 0.002 | 0.302 ± 0.17 | 0.161 ± 0.025
CN(C)CCCN1c2ccccc2CCc2ccccc21 [Imipramine hydrochloride] | 0.189 ± 0.019 | 0.242 ± 0.018 | 0.285 ± 0.013 | 0.212 ± 0.014 | 0.133 ± 0.0058 | 0.175 ± 0.011 | 0.164 ± 0.026 | 0.363 ± 0.063 | 0.194 ± 0.016 | 0.243 ± 0.071 | 0.452 ± 0.015 | 0.408 ± 0.0092 | 0.21 ± 0.11
Cc1c(C)c2c(c(C)c1O)CCC(C)(C(=O)O)O2 (configuration not stated) [Trolox] | 0.247 ± 0.0084 | 0.295 ± 0.0077 | 0.255 ± 0.0029 | 0.209 ± 0.031 | 0.1784 ± 0.0016 | 0.143 ± 0.0045 | 0.272 ± 0.097 | 0.32 ± 0.15 | 0.242 ± 0.0084 | 0.222 ± 0.021 | 0.579 ± 0.053 | 0.405 ± 0.0096 | 0.316 ± 0.024
COc1cc2nc(N3CCN(C(=O)C4CCCO4)CC3)nc(N)c2cc1OC (configuration not stated) [Terazosin hydrochloride] | 0.208 ± 0.008 | 0.292 ± 0.0061 | 0.2762 ± 0.00084 | 0.139 ± 0.0052 | 0.138 ± 0.0066 | 0.144 ± 0.0038 | 0.215 ± 0.012 | 0.431 ± 0.0086 | 0.222 ± 0.02 | 0.219 ± 0.012 | 0.443 ± 0.035 | 0.407 ± 0.01 | 0.259 ± 0.019
CC(=O)NCCCS(=O)(=O)O [Acamprosate calcium] | 0.233 ± 0.004 | 0.2868 ± 0.0017 | 0.242 ± 0.0043 | 0.202 ± 0.026 | 0.1706 ± 0.0011 | 0.142 ± 0.0039 | 0.259 ± 0.079 | 0.309 ± 0.033 | 0.212 ± 0.031 | 0.229 ± 0.028 | 0.472 ± 0.035 | 0.409 ± 0.01 | 0.35 ± 0.025
CN1CC2c3ccccc3Oc3ccc(Cl)cc3C2C1 (configuration not stated) [Asenapine maleate] | 0.184 ± 0.004 | 0.159 ± 0.012 | 0.225 ± 0.0073 | 0.18 ± 0.004 | 0.123 ± 0.0024 | 0.164 ± 0.0081 | 0.229 ± 0.031 | 0.295 ± 0.017 | 0.213 ± 0.0042 | 0.254 ± 0.026 | 0.44 ± 0.01 | 0.417 ± 0.0072 | 0.266 ± 0.0045
CC(=O)O[C@]1(C(C)=O)CC[C@H]2[C@@H]3C=C(Cl)C4=CC(=O)CC[C@]4(C)[C@H]3CC[C@@]21C [Chlormadinone acetate] | 0.15 ± 0.0069 | 0.156 ± 0.0078 | 0.0802 ± 0.014 | 0.148 ± 0.0022 | 0.0653 ± 0.0047 | 0.11 ± 0.0088 | 0.12 ± 0.0098 | 0.0867 ± 0.0071 | 0.0988 ± 0.0082 | 0.109 ± 0.029 | 0.442 ± 0.0057 | 0.3733 ± 0.0037 | 0.203 ± 0.03
O=C1CN2Cc3c(ccc(Cl)c3Cl)N=C2N1 [Anagrelide] | 0.216 ± 0.0042 | 0.2815 ± 0.0021 | 0.281 ± 0.0097 | 0.191 ± 0.0049 | 0.209 ± 0.011 | 0.142 ± 0.005 | 0.27 ± 0.06 | 0.423 ± 0.043 | 0.198 ± 0.011 | 0.232 ± 0.024 | 0.536 ± 0.019 | 0.413 ± 0.011 | 0.368 ± 0.065
COc1ccccc1OCCNCC(O)COc1cccc2[nH]c3ccccc3c12 (configuration not stated) [Carvedilol] | 0.0443 ± 0.0033 | 0.0415 ± 0.00062 | 0.046 ± 0.0023 | 0.0419 ± 0.00047 | 0.04137 ± 0.0004 | 0.0456 ± 0.0015 | 0.0533 ± 0.004 | 0.0496 ± 0.0017 | 0.0942 ± 0.026 | 0.06 ± 0.004 | 0.167 ± 0.11 | 0.4106 ± 0.0016 | 0.0825 ± 0.025
Cc1ccsc1/C=C/C1=NCCCN1C [Morantel tartrate] | 0.248 ± 0.0087 | 0.306 ± 0.0079 | 0.252 ± 0.0038 | 0.204 ± 0.012 | 0.176 ± 0.0069 | 0.1525 ± 0.00097 | 0.358 ± 0.016 | 0.379 ± 0.034 | 0.205 ± 0.038 | 0.294 ± 0.089 | 0.513 ± 0.029 | 0.409 ± 0.0089 | 0.259 ± 0.17
Oc1ccc(C2CNCCc3c2cc(O)c(O)c3Cl)cc1 (configuration not stated) [Fenoldopam] | 0.0924 ± 0.0031 | 0.0795 ± 0.0009 | 0.0538 ± 0.0026 | 0.0873 ± 0.0018 | 0.0562 ± 0.0034 | 0.086 ± 0.0096 | 0.113 ± 0.0085 | 0.126 ± 0.017 | 0.149 ± 0.035 | 0.135 ± 0.029 | 0.355 ± 0.023 | 0.104 ± 0.048 | 0.0738 ± 0.006
COc1ccc(C(=O)c2ccccc2)c(O)c1 [Oxybenzone] | 0.114 ± 0.003 | 0.148 ± 0.011 | 0.15 ± 0.004 | 0.151 ± 0.017 | 0.0914 ± 0.0039 | 0.0993 ± 0.0024 | 0.223 ± 0.023 | 0.334 ± 0.01 | 0.186 ± 0.015 | 0.257 ± 0.0051 | 0.27 ± 0.011 | 0.377 ± 0.022 | 0.146 ± 0.021

From the supplement of paper PMC9262897, “Low-cost anti-mycobacterial drug discovery using engineered E. coli” (Nature Communications, 2022)
